# From PubChem BioAssay (NCATS)
# Inconclusive results are not listed. Entries that show only a call come without a potency. Where a structure was tested more than once in an assay, its records may differ in their call. The source made the active and inactive calls. Unless noted, calls come from the whole dose curve; as a rule, active = well fitted curve in the direction sought with a large enough effect; inconclusive = small, poorly fitted or top-dose-only effect, or another doubt; inactive = no such curve, though single readings can be large; an effect the other way counts as inactive or inconclusive.
# How the values were obtained:
# [1] = target: Beta-2 adrenergic receptor (Homo sapiens) (UniProt P07550); assay: qHTS validation assay of beta-arrestin-biased ligands of beta2-adrenergic receptor (AID 485366)
# How it was run: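 Compound series up to 46 microM applied to beta2-AR/beta-arrestin Tango cells, 18 hr, 37 degrees C, 5% CO2. Read-out: tTA-driven luciferase luminescence, converted to %Activity; concentration-response curves assigned curve classes.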
# [2] = target: ATP-dependent 6-phosphofructokinase (Trypanosoma brucei brucei) (UniProt O15648); assay: qHTS Validation Assay to Find Inhibitors of T. brucei phosphofructokinase (AID 485368)
# How it was run: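 qHTS format, up to 57 uM. PFK 1.25 nM; F6P 0.5 mM; ATP 0.1 mM; 5 mM MgCl2, 0.01% Tween20, 0.1% BSA; 0.1 M TEA pH 8.0; 45 min RT; ADP-Glo readout; no-enzyme control = full inhibition.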
# [3] = target: Thioredoxin reductase 1, cytoplasmic (Rattus norvegicus) (UniProt O89049); assay: qHTS Assay for Inhibitors of Mammalian Selenoprotein Thioredoxin Reductase 1 (TrxR1) (AID 488773); settings: Potency: inhibition;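 note: drop in NADPH fluorescence over an 8 min run after selenite addition; series mostly up to about 57 µM; nearly all actives have a fitted effect of over 40% in size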
# How it was run: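 Inhibition is scored from the loss of NADPH fluorescence between first and last reads of an 8-min kinetic run. Selenite (400 uM) was the substrate, added after 15 min compound preincubation at room temperature.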
# [4] = target: Flap endonuclease 1 (Homo sapiens) (UniProt P39748); assay: qHTS Validation Assay for the Inhibitors of Human Flap endonuclease 1 (FEN1) (AID 488816); note: potency is the fitted concentration of half-maximal effect
# How it was run: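 qHTS format: compounds and 10 nM FEN1 incubated 15 min at room temperature before adding 50 nM substrate. Cleavage followed by reads at 0 and 15 min; normalized data fitted to a four-parameter Hill curve.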
# [5] = target: M-phase phosphoprotein 8 (Homo sapiens) (UniProt Q99549); assay: qHTS Validation Assay for Inhibitors for MPP8 Chromodomain Interactions with Methylated Histone Tails (AID 488949); note: nearly all actives have a fitted effect of over 55% in size; note: potency is the fitted concentration of half-maximal effect
# How it was run: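 AlphaScreen read-out: streptavidin donor and nickel chelate acceptor beads (final 10 ug/mL), 30 min in the dark at RT. Complex of 50 nM MPP8 and 50 nM b-H3(1-18)K9me3 peptide had been exposed to compounds for 30 min beforehand.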
# [6] = target: Methanococcus maripaludis chaperonin (MmCpn) (UniProt Q6LX38); assay: High-Throughput Screening for Modulators of Cytosolic Chaperonin Activity: MmCpn Primary Screen (AID 488978);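 note: 50 nM MmCpn enzyme hydrolysing 30 µM ATP at 37 °C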
# How it was run: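 ADP formation read by HTRF Transcreener, 665/590 nm emission after 320 nm excitation. Enzyme: archaeal chaperonin at 50 nM final; substrate ATP 30 uM final; 10 min, 37C, after 5 min compound preincubation at RT.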
# [7] = target: D(1A) dopamine receptor (Homo sapiens) (UniProt P21728); assay: HTS Assay for Allosteric Agonists of the Human D1 Dopamine Receptor: Primary Screen for Agonists (AID 488981)
# How it was run: (§1)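 Calcium flux in an inducible, force-coupled HEK293 Trex D1 line (overnight at 30 C): agonist mode is the 180 s kinetic read after compound; potentiator mode is the following 180 s read after dopamine at EC20.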
# [8] = target: D(1A) dopamine receptor (Homo sapiens) (UniProt P21728); assay: HTS Assay for Allosteric Agonists of the Human D1 Dopamine Receptor: Primary Screen for Potentiators (AID 488982)
# How it was run: as §1
# [9] = target: D(1A) dopamine receptor (Homo sapiens) (UniProt P21728); assay: HTS Assay for Allosteric Agonists of the Human D1 Dopamine Receptor: Primary Screen for Antagonists (AID 488983);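 note: calcium flux response to an EC80 dopamine challenge measured with no-wash dye; nearly all actives have a fitted effect of over 65% in size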
# How it was run: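 Calcium flux readout, no-wash dye, inducible HEK293 T-REx D1 line (force-coupled). Compound added after 10 s baseline, 180 s kinetic read; then dopamine at EC80, further 180 s read.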
# [10] = Validation screen for small molecules that induce genotoxicity in human embryonic kidney (HEK293T) cells expressing luciferase-tagged ELG1 (AID 493106); note: potency is the fitted concentration of half-maximal effect
# How it was run: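 qHTS format; 2,000 HEK293T ELG1-luc cells/well; 23 nL compound via pin tool; 16 hr, 37 °C/5% CO2; ONE-Glo, 30 min RT; luminescence read.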
# [11] = Quantitative high throughput screen for delayed death inhibitors of the malarial parasite plastid, 96 hour incubation (AID 488745); note: nearly all actives have a fitted effect of over 70% in size; note: potency is the fitted concentration of half-maximal effect
# How it was run: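 Luciferase-expressing P. falciparum, infected RBCs 2% Hct/0.1% parasitemia (final); 96 h cpd exposure, 37 C, 5% CO2; RPMI 1640 + 0.5% Albumax, bicarbonate, gentamycin. Readout: luminescence loss = growth inhibition.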
# [12] = Quantitative high throughput screen for delayed death inhibitors of the malarial parasite plastid, 48 hour incubation (AID 488752); note: nearly all actives have a fitted effect of over 65% in size
# How it was run: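 Luciferase-expressing P. falciparum in RBCs, 2% Hct, 0.1% parasitemia final; RPMI 1640 + 0.5% Albumax; 48 h, 37 C, 5% CO2; luminescence readout, signal drop = growth inhibition.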
# [13] = target: Thioredoxin reductase 1, cytoplasmic (Rattus norvegicus) (UniProt O89049); assay: qHTS Assay for Substrates of Mammalian Selenoprotein Thioredoxin Reductase 1 (TrxR1) (AID 488772);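 note: series mostly up to about 57 µM; a drop in NADPH fluorescence below the no-compound background marks a TrxR1 substrate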
# How it was run: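 In this dual-purpose format, potential substrates are identified from the first fluorescence read after selenite addition, not from the 8-minute delta. Rat enzyme is preincubated with NADPH and then with compound at ~22 deg C.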
# [14] = target: Chromobox protein homolog 1 (Homo sapiens) (UniProt P83916); assay: qHTS Validation Assay for Inhibitors of HP1-beta Chromodomain Interactions with Methylated Histone Tails (AID 488953); note: nearly all actives have a fitted effect of over 50% in size; note: potency is the fitted concentration of half-maximal effect
# How it was run: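 AlphaScreen proximity readout: streptavidin donor and Ni-chelate acceptor beads, 10 ug/mL final, 30 min dark, RT. Complex of 50 nM HP1-beta and 50 nM b-H3(1-18)K9me3 formed 30 min, then compound-treated 30 min; PBS pH 7.4/0.01% Tween-20.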
# [15] = target: Transient receptor potential cation channel subfamily V member 1 (Homo sapiens) (UniProt Q8NER1); assay: HTS Assay for Compounds that Act as Enhancers of the Vanilloid Receptor 1 (AID 488979)
# How it was run: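 Calcium influx kinetics via Fluo-8 (480/520 nm) in TRPV1-expressing cells, 2000/well cultured overnight at 35.5C. Compound-alone read 3 min (agonist phase), followed by EC20 capsaicin challenge for 2 min (enhancer phase).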
# [16] = target: Thyrotropin receptor (Homo sapiens) (UniProt P16473); assay: qHTS Assay for Antagonists of the Thyroid Stimulating Hormone Receptor (AID 488980); note: series mostly up to about 58 µM
# How it was run: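 TSHR-HEK293 cells; 70 uM RO 20-1724 PDE inhibitor; compound + EC80 TSH (4 nM final); anti-cAMP cryptate antibody/cAMP-d2 in lysis buffer, 30 min RT; HTRF 665/620 nm read.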
# [17] = target: ATPase family AAA domain-containing protein 5 (Homo sapiens) (UniProt Q96QE3); assay: Validation screen for small molecules that inhibit ELG1-dependent DNA repair in human embryonic kidney (HEK293T) cells expressing luciferase-tagged ELG1 (AID 493107); note: nearly all actives have a fitted effect of over 70% in size; note: potency is the fitted concentration of half-maximal effect
# How it was run: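 ELG1-luciferase HEK293T reporter; 5-fluorouridine + compound/DMSO, 16 hr, 37 °C, 5% CO2; ONE-Glo 30 min RT; luminescence read, qHTS format.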
# [18] = target: Thyrotropin-releasing hormone receptor (Homo sapiens) (UniProt P34981); assay: qHTS for Small Molecule Agonists and Allosteric Enhancers of Human TRH Receptor: Validation Screen for Agonists (AID 493127;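 active = calcium activation more than 3 SD above the typical response in the agonist read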;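 note: intracellular calcium rise by fluo-8 fluorescence before TRH EC20 addition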); settings: TRH receptor agonist cell assay; at 2 µM; stronger effect = higher value
# How it was run: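 Read-out: intracellular calcium release measured kinetically by FDSS (fluo-8, ex 480/em 530 nm), 1 reading/s after a 10-cycle baseline. TRHR cells, 2000/well, cultured 18 h at 33.5C, dye-loaded at room temp. Compound-evoked positive calcium signal flags agonists.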
# Chain of Methanococcus maripaludis chaperonin (MmCpn) (Q6LX38 1-543): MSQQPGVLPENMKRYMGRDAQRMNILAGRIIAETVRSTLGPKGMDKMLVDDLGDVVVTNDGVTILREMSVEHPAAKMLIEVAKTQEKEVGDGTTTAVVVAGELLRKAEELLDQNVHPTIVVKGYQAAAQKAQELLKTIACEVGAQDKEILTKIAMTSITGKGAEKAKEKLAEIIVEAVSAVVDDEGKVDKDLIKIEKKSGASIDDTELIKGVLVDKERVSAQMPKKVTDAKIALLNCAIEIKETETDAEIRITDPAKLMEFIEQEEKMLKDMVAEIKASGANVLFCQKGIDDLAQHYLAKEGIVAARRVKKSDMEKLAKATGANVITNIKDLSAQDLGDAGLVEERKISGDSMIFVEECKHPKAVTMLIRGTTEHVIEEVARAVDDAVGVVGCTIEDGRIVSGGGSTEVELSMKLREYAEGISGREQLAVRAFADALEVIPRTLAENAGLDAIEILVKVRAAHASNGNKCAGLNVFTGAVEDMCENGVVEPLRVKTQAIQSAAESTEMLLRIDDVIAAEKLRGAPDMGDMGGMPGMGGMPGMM
# Chain of Thioredoxin reductase 1, cytoplasmic (Rattus norvegicus) (O89049 whole entry, looked up): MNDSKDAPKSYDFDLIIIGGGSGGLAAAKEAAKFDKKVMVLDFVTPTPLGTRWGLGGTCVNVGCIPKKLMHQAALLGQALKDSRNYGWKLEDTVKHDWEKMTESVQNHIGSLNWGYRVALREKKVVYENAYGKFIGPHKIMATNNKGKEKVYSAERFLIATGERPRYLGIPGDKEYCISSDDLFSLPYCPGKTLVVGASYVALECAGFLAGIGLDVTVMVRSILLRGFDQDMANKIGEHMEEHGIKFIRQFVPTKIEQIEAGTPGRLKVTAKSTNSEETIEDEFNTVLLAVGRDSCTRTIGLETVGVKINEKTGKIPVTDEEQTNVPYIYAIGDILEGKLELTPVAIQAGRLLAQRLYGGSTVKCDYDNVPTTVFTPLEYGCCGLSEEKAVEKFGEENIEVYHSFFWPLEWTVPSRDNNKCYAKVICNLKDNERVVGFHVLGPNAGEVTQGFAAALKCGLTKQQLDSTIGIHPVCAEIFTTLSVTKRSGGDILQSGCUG
# Chain of Flap endonuclease 1 (Homo sapiens) (P39748 whole entry, looked up): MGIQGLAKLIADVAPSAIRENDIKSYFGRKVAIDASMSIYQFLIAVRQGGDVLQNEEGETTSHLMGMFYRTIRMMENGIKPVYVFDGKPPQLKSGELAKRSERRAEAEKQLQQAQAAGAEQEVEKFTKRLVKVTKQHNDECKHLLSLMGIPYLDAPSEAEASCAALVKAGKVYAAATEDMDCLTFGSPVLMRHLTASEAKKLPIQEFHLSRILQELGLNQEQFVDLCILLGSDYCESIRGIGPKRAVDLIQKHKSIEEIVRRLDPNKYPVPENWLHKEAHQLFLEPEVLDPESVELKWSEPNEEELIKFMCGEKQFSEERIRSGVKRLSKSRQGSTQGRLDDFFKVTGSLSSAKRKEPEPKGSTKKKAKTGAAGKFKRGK
# Chain of Chromobox protein homolog 1 (Homo sapiens) (P83916 whole entry, looked up): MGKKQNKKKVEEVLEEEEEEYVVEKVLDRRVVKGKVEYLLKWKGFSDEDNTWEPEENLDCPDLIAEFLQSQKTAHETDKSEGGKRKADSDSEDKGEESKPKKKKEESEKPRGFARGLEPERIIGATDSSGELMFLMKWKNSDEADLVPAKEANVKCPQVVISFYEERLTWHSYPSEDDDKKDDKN
# Chain of Transient receptor potential cation channel subfamily V member 1 (Homo sapiens) (Q8NER1 whole entry, looked up): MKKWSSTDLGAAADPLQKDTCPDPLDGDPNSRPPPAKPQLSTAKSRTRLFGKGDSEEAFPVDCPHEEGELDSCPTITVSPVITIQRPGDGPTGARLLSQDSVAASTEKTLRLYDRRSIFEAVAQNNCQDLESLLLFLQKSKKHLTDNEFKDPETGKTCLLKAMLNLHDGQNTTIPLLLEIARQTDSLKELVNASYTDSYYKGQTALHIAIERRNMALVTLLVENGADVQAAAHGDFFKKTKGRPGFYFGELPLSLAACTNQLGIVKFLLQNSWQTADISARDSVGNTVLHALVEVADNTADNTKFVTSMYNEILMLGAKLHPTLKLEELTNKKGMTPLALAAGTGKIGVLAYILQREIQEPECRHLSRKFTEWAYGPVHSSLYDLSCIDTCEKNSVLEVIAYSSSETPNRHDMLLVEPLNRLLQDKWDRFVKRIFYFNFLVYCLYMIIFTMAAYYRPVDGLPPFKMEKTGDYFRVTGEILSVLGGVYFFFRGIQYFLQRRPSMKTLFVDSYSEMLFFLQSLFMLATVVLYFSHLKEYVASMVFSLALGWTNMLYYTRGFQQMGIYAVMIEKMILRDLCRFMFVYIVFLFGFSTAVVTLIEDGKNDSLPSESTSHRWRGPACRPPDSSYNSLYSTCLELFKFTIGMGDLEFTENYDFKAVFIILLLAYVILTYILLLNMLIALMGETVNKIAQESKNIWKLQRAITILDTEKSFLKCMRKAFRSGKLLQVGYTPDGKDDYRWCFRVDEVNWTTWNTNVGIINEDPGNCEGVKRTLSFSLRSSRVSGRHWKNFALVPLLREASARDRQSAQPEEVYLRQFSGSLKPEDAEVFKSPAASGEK
# Chain of D(1A) dopamine receptor (Homo sapiens) (P21728 whole entry, looked up): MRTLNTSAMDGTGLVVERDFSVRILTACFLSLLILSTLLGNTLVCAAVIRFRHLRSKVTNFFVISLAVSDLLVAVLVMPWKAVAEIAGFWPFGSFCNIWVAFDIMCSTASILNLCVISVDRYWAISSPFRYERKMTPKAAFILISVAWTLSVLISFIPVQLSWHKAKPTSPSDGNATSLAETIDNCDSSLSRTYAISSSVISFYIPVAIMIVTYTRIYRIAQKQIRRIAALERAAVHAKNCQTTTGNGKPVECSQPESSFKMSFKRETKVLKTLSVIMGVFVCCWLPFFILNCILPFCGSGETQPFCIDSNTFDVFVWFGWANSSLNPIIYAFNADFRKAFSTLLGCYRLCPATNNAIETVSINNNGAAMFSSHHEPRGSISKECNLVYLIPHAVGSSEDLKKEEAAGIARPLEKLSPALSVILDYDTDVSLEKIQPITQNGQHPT
# Chain of Beta-2 adrenergic receptor (Homo sapiens) (P07550 whole entry, looked up): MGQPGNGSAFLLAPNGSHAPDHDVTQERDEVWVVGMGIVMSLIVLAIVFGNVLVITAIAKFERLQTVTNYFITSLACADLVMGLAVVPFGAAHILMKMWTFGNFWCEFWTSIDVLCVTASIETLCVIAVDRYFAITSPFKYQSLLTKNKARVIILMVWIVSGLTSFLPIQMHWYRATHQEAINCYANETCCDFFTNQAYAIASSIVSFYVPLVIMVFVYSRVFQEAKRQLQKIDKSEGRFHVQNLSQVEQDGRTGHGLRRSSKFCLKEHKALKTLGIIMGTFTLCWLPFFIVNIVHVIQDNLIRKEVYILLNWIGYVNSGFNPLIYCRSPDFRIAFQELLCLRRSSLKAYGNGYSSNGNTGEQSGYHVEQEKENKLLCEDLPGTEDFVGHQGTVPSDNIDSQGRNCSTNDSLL
# Chain of Thyrotropin-releasing hormone receptor (Homo sapiens) (P34981 whole entry, looked up): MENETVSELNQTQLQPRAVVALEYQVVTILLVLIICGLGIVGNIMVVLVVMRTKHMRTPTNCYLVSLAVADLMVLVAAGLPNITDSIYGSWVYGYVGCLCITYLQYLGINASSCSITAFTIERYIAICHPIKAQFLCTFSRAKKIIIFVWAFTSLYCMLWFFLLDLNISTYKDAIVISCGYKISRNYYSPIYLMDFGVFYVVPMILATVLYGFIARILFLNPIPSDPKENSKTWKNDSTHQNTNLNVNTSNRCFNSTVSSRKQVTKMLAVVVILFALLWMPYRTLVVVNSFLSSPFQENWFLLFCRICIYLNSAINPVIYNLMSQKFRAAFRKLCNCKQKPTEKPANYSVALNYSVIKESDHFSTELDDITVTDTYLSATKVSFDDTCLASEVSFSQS
# Chain of M-phase phosphoprotein 8 (Homo sapiens) (Q99549 whole entry, looked up): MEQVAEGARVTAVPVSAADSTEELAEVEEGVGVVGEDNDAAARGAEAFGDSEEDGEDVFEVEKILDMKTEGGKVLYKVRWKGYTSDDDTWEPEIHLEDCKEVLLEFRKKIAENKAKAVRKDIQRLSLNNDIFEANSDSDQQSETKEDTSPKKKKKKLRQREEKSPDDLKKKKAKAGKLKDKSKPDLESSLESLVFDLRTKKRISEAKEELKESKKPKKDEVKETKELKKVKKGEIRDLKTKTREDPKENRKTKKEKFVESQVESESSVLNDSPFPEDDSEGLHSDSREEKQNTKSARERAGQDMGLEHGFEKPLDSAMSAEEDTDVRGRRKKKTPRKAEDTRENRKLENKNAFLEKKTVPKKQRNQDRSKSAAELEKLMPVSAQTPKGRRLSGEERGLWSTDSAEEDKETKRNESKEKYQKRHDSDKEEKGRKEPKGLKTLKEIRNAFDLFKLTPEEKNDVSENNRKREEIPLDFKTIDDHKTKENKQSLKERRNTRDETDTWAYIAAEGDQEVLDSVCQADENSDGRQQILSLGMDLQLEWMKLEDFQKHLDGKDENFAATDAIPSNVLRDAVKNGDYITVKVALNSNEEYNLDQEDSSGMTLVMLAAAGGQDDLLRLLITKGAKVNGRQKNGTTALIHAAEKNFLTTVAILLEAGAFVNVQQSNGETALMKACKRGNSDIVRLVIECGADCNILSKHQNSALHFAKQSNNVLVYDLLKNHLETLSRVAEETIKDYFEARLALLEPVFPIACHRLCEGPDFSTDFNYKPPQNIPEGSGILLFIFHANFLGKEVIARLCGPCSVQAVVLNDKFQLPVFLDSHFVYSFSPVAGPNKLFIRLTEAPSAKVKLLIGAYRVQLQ
Compound,outcome [1],Potency [2],Potency [3],Potency [4],Potency [5],outcome [6],Potency [7],Potency [8],Potency [9],Potency [10],Potency [11],Potency [12],outcome [13],Potency [14],outcome [15],outcome [16],Potency [17],activation [18]
c1ccc2c(c1)CCC[C@H]2Nc1nc2ccccc2[nH]1,inactive,inactive,inactive,inactive,inactive,inactive,inactive,inactive,inactive,inactive,–,–,–,–,–,–,–,–
CC1CNCCN1S(=O)(=O)c1cccc2cnccc12 (stereo unspecified),inactive,–,inactive,inactive,inactive,inactive,inactive,inactive,inactive,inactive,inactive,inactive,inactive,inactive,inactive,inactive,8.2 µM (active),–
CCC(=O)N1CCN(C(=O)c2ccccc2)CC1,inactive,–,inactive,inactive,inactive,inactive,inactive,inactive,inactive,inactive,inactive,inactive,inactive,inactive,inactive,inactive,inactive,1.38% (inactive)
N[C@@H](Cc1ccc(F)cc1)C(=O)O,inactive,inactive,inactive,–,inactive,inactive,inactive,inactive,inactive,inactive,–,–,inactive,inactive,inactive,inactive,–,0.125% (inactive)
CC1=C(/C=C/C(C)=C/C=C/C(C)=C\C(=O)O)C(C)(C)CCC1,inactive,inactive,–,inactive,inactive,inactive,inactive,inactive,inactive,inactive,–,–,inactive,inactive,inactive,–,–,–
NC(N)=NC(N)=Nc1cccc(Cl)c1,inactive,–,inactive,inactive,inactive,inactive,inactive,inactive,inactive,inactive,9.28 µM (active),inactive,inactive,inactive,inactive,inactive,inactive,1.62% (inactive)
NC(N)=NC(N)=Nc1ccccc1,inactive,–,inactive,inactive,inactive,inactive,inactive,inactive,inactive,inactive,inactive,inactive,inactive,inactive,inactive,inactive,inactive,–
Oc1cc(O)c2c(c1)O[C@H](c1ccc(O)c(O)c1)[C@@H](O)C2,inactive,–,inactive,4.74 µM (active),inactive,inactive,inactive,inactive,inactive,inactive,inactive,inactive,inactive,inactive,inactive,inactive,inactive,–
O=c1cc(-c2ccccc2F)[nH]c2cc3c(cc12)OCO3,inactive,inactive,inactive,inactive,inactive,inactive,inactive,inactive,inactive,5.17 µM (active),–,–,inactive,–,–,–,inactive,–
Nc1ncnc2c1ncn2C1CCCO1 (stereo unspecified),inactive,–,inactive,inactive,inactive,inactive,inactive,inactive,inactive,inactive,inactive,inactive,inactive,0.006 µM (active),inactive,inactive,inactive,-0.25% (inactive)
NC[C@@H]1O[C@H](c2ccccc2)Cc2c1ccc(O)c2O,inactive,inactive,inactive,–,inactive,inactive,inactive,inactive,–,inactive,–,–,inactive,inactive,–,–,inactive,–
COc1cc(C(O)C(=O)O)ccc1O (stereo unspecified),inactive,–,inactive,inactive,inactive,inactive,inactive,inactive,inactive,inactive,inactive,inactive,inactive,inactive,inactive,inactive,inactive,–
O=C(O)c1cc(=O)cc(C(=O)O)[nH]1,inactive,–,inactive,inactive,inactive,inactive,inactive,inactive,inactive,inactive,inactive,inactive,inactive,inactive,inactive,inactive,inactive,0.75% (inactive)
C=C1C[C@@]23CC[C@H]4[C@@](C)(CCC[C@@]4(C)C(=O)O)[C@@H]2CC[C@]1(O)C3,inactive,inactive,inactive,inactive,inactive,inactive,–,inactive,inactive,inactive,–,–,inactive,–,–,–,–,–
C[N+](C)(C)CC=O,inactive,–,inactive,inactive,inactive,inactive,inactive,inactive,inactive,inactive,inactive,inactive,inactive,inactive,inactive,inactive,inactive,1.56% (inactive)
CCOC(=O)C12CC1/C(=N/O)c1ccccc1O2 (stereo unspecified),inactive,–,inactive,inactive,inactive,inactive,inactive,inactive,inactive,inactive,inactive,inactive,inactive,inactive,inactive,inactive,inactive,-3.94% (inactive)
Cn1c(=O)c2[nH]c(C3CCCC3)nc2n(C)c1=O,inactive,–,inactive,inactive,inactive,inactive,inactive,inactive,inactive,inactive,inactive,inactive,inactive,inactive,inactive,inactive,inactive,0.125% (inactive)
NC(Cc1cccc(-c2ccccc2CP(=O)(O)O)c1)C(=O)O (stereo unspecified),inactive,–,inactive,inactive,inactive,inactive,–,–,inactive,inactive,inactive,inactive,inactive,inactive,inactive,inactive,inactive,1.31% (inactive)
CCCCS(=N)(=O)CC[C@H](N)C(=O)O (stereo partly specified),inactive,–,inactive,inactive,inactive,inactive,–,inactive,inactive,inactive,inactive,inactive,inactive,inactive,inactive,inactive,–,-2.62% (inactive)
O=C(O)c1cc2cc(F)ccc2[nH]1,inactive,–,inactive,inactive,inactive,inactive,inactive,inactive,inactive,inactive,inactive,inactive,inactive,inactive,inactive,inactive,–,-2.56% (inactive)
[N-]=[N+]=Nc1ccc(C(=O)CSC[C@H](NC(=O)CC[C@H](N)C(=O)O)C(=O)NCC(=O)O)cc1,inactive,–,inactive,inactive,35.5 µM (active) and inactive,inactive,inactive,–,inactive,inactive,inactive,inactive,inactive,39.8 µM (active),inactive,inactive,inactive,1.12% (inactive)
Nc1ncnc2c1ncn2C1CCCC1,inactive,–,inactive,inactive,inactive,inactive,inactive,inactive,inactive,–,inactive,inactive,inactive,inactive,inactive,inactive,inactive,1.12% (inactive)
CCCCCCCCCC[Si](C)(C)CCC(=O)NC(Cc1ccc(C)cc1)c1ccccc1 (stereo unspecified),inactive,–,inactive,inactive,inactive,inactive,inactive,inactive,inactive,inactive,inactive,inactive,inactive,inactive,inactive,inactive,–,0.812% (inactive)
